# Measured values taken from PubChem BioAssay.
# For some assays here: Results with a measured potency or affinity are listed apart. The source made the active and inactive calls.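 Rule for the calls, unless noted: active = membrane potential signal rise above negative control mean plus 3 SD in both duplicates, also active in the earlier TRPC4 screen; inactive = the rest.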
# How the values were obtained:
# [1] = test system: TRPC4 beta (transient receptor potential cation channel C4), mouse; assay: activators of mouse TRPC4 channel, confirmation, cell-based, Fluo4 calcium, HEK293 TRPC4beta/mu-opioid, duplicates, 10 µM (AID 2426;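 active = fluorescence ratio normalized to control raised more than 50% in primary screen plus both repeat runs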); conditions: Fluo4 calcium fluorescence, at 10 µM; active compounds read high
# [2] = test system: transient receptor potential cation channel C4 beta (TRPC4), mouse; assay: activators of mouse TRPC4 channel, confirmation, cell-based, second round, Fluo4, HEK293 TRPC4beta/mu-opioid, 1 µM (AID 2461;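 active = primary screen active and over 50% activation in each of two duplicate runs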); conditions: Fluo4 calcium fluorescence, at 1 µM; active compounds read high
# [3] = test system: TRPC4 (transient receptor potential cation channel C4 beta), mouse; assay: positive allosteric modulators of mouse TRPC4, confirmation, cell-based, second round, Fluo-4, HEK293 TRPC4beta/mu-opioid, 1 µM (AID 2554;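 active = primary screen hit whose fluorescence ratio, in both repeats, exceeds the weak agonist control mean by 3 SD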); conditions: DAMGO EC20, Fluo-4 calcium flux, at 1 µM; active compounds read high
# [4] = test system: TRPC4 beta (transient receptor potential cation channel C4), mouse; assay: positive allosteric modulators of mouse TRPC4, confirmation, cell-based, Fluo-4, HEK293 TRPC4beta/mu-opioid (AID 2555;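 active = primary screen hit whose calcium fluorescence ratio, in both repeats, exceeds the weak agonist control mean by 3 SD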); conditions: DAMGO EC20, Fluo-4 calcium flux, at 10 µM; active compounds read high
# [5] = biological target: Short transient receptor potential channel 4 (Mus musculus) (UniProt Q9QUQ5); assay: inhibitors of mouse TRPC4 channel, confirmation, cell-based, Fluo4, HEK293 TRPC4beta/mu-opioid (AID 2636;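 active = calcium signal cut by more than 3 SD below the full-agonist control yet still positive, in both repeats and the earlier primary screen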); conditions: DAMGO, Fluo4 calcium flux, at 10 µM; active compounds read high
# [6] = biological target: Short transient receptor potential channel 4 (Mus musculus) (UniProt Q9QUQ5); assay: inhibitors of mouse TRPC4 channel, confirmation, cell-based, second round, Fluo4, HEK293 TRPC4beta/mu-opioid, 1 µM (AID 2637;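 active = calcium signal ratio cut to more than 3 SD under the fully stimulated control mean yet still positive, in both repeats and the primary screen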;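 for inhibition: percent of integrated ratio relative to wells lacking test compound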); conditions: Fluo4 calcium flux, DAMGO, at 1 µM; active compounds read high
# [7] = biological target: Short transient receptor potential channel 4 (Mus musculus) (UniProt Q9QUQ5); assay: mouse TRPC4 channel activators, dose response, cell-based, HEK293 TRPC4/mu-opioid, Fluo-4 calcium (AID 434937;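 active = primary screen activator hit with a dose response curve and TRPC4 channel activation at any tested dose; inactive = no activation, no dose response, or not a primary hit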)
# [8] = biological target: Short transient receptor potential channel 4 (Mus musculus) (UniProt Q9QUQ5); assay: TRPC4 positive allosteric modulators, dose response, cell-based, HEK293 TRPC4/mu-opioid, Fluo-4 calcium, EC20 DAMGO (AID 434941;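 active = earlier screen potentiator hit that boosts the TRPC4 ion channel at some dose, with a dose response; inactive = no potentiation, no dose response, or not a prior hit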;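 note: calcium entry triggered by an EC20 dose of DAMGO at the co-expressed mu-opioid receptor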)
# [9] = biological target: Short transient receptor potential channel 6 (Mus musculus) (UniProt Q61143); assay: inhibition of mouse TRPC6 channel, confirmation, selectivity assay for TRPC4 inhibitor project, cell-based, HEK293, membrane potential dye, duplicate (AID 434948;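 active = active in primary screen and both duplicates, each dropping signal beyond three positive-control SD with fluorescence still positive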); conditions: HEK293 TRPC6, membrane potential dye fluorescence, at 10 µM, stimulated with maximal-effect acetylcholine; active compounds read high
# [10] = biological target: Short transient receptor potential channel 6 (Mus musculus) (UniProt Q61143); assay: activation of mouse TRPC6 channel, confirmation, selectivity assay for TRPC4 activator project, cell-based, HEK293, membrane potential dye, duplicate (AID 434950); conditions: HEK293 TRPC6, membrane potential fluorescence, at 10 µM; active compounds read high
# [11] = biological target: Short transient receptor potential channel 6 (Mus musculus) (UniProt Q61143); assay: TRPC6 potentiation by TRPC4 potentiator hits, confirmation, selectivity assay for TRPC4 potentiator project, HEK293 cells, membrane potential dye, duplicate (AID 434952;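 active = compound raising the membrane signal above positive-control mean plus 3 SD in both repeats, and a primary screen hit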); conditions: HEK293 TRPC6, membrane potential dye fluorescence, at 10 µM, maximal acetylcholine added after compound; active compounds read high
# [12] = biological target: Short transient receptor potential channel 4 (Mus musculus) (UniProt Q9QUQ5); assay: calcium flux activators in TRPC4/5HT1a cells, counter-screen for TRPC4 activator project, cell-based, second counter screen, HEK293 TRPC4/5HT1a, Fluo-4 (AID 434977;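 active = calcium signal rise above buffer-control mean plus 5 SD in both duplicates, and also a hit in the primary screen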); conditions: Fluo-4 calcium flux, at 10 µM; active compounds read high
# [13] = calcium flux inhibitors in TRPC4/5HT1a cells, confirmation, counter-screen for TRPC4 inhibitor project, cell-based, second counter screen, HEK293 TRPC4/5HT1a, Fluo-4 (AID 434978;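 active = primary screen active whose calcium signal fell more than 3 SD beyond the full-serotonin control mean in both duplicate plates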;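 for outcome: serotonin given first at submaximal then at maximal dose after compound preincubation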); conditions: Fluo-4 calcium flux, at 10 µM, serotonin added to trigger calcium flux; active compounds read high
# [14] = test system: TRPC4 (mouse), co-expressed with 5HT1a in HEK293; assay: calcium flux potentiators in TRPC4/5HT1a cells, confirmation, counter-screen for TRPC4 potentiator project, cell-based, second counter screen, HEK293 TRPC4/5HT1a, Fluo-4 (AID 434979;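 active = signal rise over 3 SD above mean of control wells given weak agonist, in both repeats and first screen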); conditions: Fluo-4 calcium flux, at 10 µM, serotonin added at its EC20 dose; active compounds read high
# [15] = calcium flux activation in mu-opioid HEK293 cells, confirmation, counter-screen for TRPC4 activator project, cell-based, HEK293 mu-opioid receptor line (AID 449723;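 active = hit in primary screen, with calcium signal over 5 SD above buffer well mean in both duplicates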;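 note: counter screen cells carry the mu-opioid receptor alone and lack TRPC4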); conditions: Fluo-4 calcium fluorescence, at 10 µM; active compounds read high
# [16] = calcium flux enhancement in mu-opioid HEK293 cells, confirmation, counter-screen for TRPC4 allosteric potentiator project, cell-based, HEK293 mu-opioid receptor line (AID 449724;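 active = calcium signal rise more than 3 SD above the low-dose agonist control mean, in both duplicate plates and the primary screen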); conditions: Fluo-4 calcium flux, at 10 µM, compound added before EC20 DAMGO stimulus; active compounds read high
# Sequence of Short transient receptor potential channel 4 (Mus musculus) (Q9QUQ5 whole entry, looked up): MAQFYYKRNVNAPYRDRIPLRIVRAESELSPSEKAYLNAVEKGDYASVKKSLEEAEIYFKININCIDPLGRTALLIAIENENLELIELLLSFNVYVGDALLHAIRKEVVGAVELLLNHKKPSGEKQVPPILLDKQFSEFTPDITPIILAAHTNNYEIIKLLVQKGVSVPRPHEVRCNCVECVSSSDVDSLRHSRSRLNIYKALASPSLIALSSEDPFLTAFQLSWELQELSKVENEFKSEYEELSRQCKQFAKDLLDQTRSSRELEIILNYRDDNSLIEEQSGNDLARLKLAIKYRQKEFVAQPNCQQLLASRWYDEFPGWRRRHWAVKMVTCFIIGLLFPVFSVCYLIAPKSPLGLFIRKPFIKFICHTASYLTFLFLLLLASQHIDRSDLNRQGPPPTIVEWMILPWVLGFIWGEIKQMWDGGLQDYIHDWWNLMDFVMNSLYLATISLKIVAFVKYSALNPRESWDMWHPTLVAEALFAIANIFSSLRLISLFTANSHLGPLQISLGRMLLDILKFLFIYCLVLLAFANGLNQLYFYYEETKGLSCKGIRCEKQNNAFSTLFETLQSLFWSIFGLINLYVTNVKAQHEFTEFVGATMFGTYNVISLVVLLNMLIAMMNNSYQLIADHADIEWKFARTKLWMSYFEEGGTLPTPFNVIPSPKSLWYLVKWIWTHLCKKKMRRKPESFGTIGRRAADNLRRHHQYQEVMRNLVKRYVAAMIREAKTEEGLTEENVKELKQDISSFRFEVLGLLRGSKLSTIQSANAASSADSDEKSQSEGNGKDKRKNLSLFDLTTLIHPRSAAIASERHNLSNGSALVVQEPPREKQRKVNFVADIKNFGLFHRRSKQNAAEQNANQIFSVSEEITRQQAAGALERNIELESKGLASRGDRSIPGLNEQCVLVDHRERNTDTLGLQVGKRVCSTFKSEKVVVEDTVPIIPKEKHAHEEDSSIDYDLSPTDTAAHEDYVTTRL
# Sequence of Short transient receptor potential channel 6 (Mus musculus) (Q61143 whole entry, looked up): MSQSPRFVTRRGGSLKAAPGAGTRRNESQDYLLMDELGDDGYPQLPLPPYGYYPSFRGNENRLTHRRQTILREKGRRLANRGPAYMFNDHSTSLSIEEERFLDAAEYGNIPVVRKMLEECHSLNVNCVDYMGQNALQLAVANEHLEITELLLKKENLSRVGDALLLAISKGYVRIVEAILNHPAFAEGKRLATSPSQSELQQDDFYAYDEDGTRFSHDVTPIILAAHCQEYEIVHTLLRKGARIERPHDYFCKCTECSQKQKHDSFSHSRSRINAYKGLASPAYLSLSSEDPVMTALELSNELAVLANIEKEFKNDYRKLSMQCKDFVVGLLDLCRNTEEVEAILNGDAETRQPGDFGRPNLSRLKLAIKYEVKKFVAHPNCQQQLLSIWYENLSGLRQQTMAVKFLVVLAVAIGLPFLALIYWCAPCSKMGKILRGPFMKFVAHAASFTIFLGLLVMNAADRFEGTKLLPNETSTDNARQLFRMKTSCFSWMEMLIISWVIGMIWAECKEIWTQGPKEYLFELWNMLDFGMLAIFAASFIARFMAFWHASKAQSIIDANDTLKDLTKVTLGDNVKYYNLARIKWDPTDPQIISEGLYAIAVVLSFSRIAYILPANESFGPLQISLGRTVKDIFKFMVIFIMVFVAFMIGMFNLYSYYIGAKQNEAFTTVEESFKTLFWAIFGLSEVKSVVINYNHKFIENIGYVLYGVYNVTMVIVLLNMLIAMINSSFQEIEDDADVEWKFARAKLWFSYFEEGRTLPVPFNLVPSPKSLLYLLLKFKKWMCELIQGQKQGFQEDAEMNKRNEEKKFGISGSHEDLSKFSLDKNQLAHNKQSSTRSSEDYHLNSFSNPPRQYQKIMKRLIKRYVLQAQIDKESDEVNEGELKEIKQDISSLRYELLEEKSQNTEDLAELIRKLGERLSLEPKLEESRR
structure (smiles),measurement,setting,value
Cc1ccn2c(CNCCCn3cccn3)c(C(=O)N3CCCCCC3)nc2c1,outcome,[1],inactive
same,outcome,[2],inactive
same,outcome,[3],inactive
same,outcome,[4],inactive
same,inhibition,[5],78% (active)
same,inhibition,[6],47% (active)
same,outcome,[7],inactive
same,outcome,[8],inactive
same,outcome,[9],inactive
same,outcome,[10],inactive
same,outcome,[11],inactive
same,outcome,[12],inactive
same,outcome,[13],inactive
same,outcome,[14],inactive
same,outcome,[15],inactive
same,outcome,[16],inactive
CCCCn1c(NC(=O)c2ccccc2)nc2ccccc21,outcome,[1],inactive
same,outcome,[2],inactive
same,outcome,[3],inactive
same,potentiation,[4],20% (active)
same,outcome,[5],inactive
same,outcome,[6],inactive
same,outcome,[7],inactive
same,outcome,[8],inactive
same,outcome,[9],inactive
same,outcome,[10],inactive
same,outcome,[11],inactive
same,outcome,[12],inactive
same,outcome,[13],inactive
same,outcome,[14],inactive
same,outcome,[15],inactive
same,outcome,[16],inactive
Cc1cccn2cc(-c3c[nH]c4ccccc34)nc12,outcome,[1],inactive
same,outcome,[2],inactive
same,outcome,[3],inactive
same,outcome,[4],inactive
same,outcome,[5],inactive
same,outcome,[6],inactive
same,outcome,[7],inactive
same,outcome,[8],inactive
same,inhibition,[9],33% (active)
same,outcome,[10],inactive
same,outcome,[11],inactive
same,outcome,[12],inactive
same,inhibition,[13],35.1% (active)
same,outcome,[14],inactive
same,outcome,[15],inactive
same,outcome,[16],inactive
CC(=O)OCCCN1C(=O)c2cccc3cc(Br)cc(c23)C1=O,outcome,[1],inactive
same,outcome,[2],inactive
same,outcome,[3],inactive
same,outcome,[4],inactive
same,inhibition,[5],96% (active)
same,inhibition,[6],55% (active)
same,outcome,[7],inactive
same,outcome,[8],inactive
same,outcome,[9],inactive
same,outcome,[10],inactive
same,outcome,[11],inactive
same,outcome,[12],inactive
same,inhibition,[13],14.5% (active)
same,outcome,[14],inactive
same,outcome,[15],inactive
same,outcome,[16],inactive
Cc1cc(C(=O)N/N=C\c2cc(C(C)(C)C)ccc2O)n[nH]1,outcome,[1],inactive
same,outcome,[2],inactive
same,outcome,[3],inactive
same,outcome,[4],inactive
same,inhibition,[5],84% (active)
same,outcome,[6],inactive
same,outcome,[7],inactive
same,outcome,[8],inactive
same,outcome,[9],inactive
same,outcome,[10],inactive
same,outcome,[11],inactive
same,outcome,[12],inactive
same,inhibition,[13],24.2% (active)
same,outcome,[14],inactive
same,outcome,[15],inactive
same,outcome,[16],inactive
CCOc1ccccc1-n1c(SCC(=O)Nc2nccs2)nnc1-c1ccoc1C,outcome,[1],inactive
same,outcome,[2],inactive
same,outcome,[3],inactive
same,outcome,[4],inactive
same,inhibition,[5],52% (active)
same,inhibition,[6],44% (active)
same,outcome,[7],inactive
same,outcome,[8],inactive
same,outcome,[9],inactive
same,outcome,[10],inactive
same,outcome,[11],inactive
same,outcome,[12],inactive
same,outcome,[13],inactive
same,outcome,[14],inactive
same,outcome,[15],inactive
same,outcome,[16],inactive
Cc1ccc(N2CCN(C(=O)c3ccccc3F)CC2)c(C)c1,outcome,[1],inactive
same,outcome,[2],inactive
same,outcome,[3],inactive
same,outcome,[4],inactive
same,inhibition,[5],84% (active)
same,inhibition,[6],41% (active)
same,outcome,[7],inactive
same,outcome,[8],inactive
same,outcome,[9],inactive
same,outcome,[10],inactive
same,outcome,[11],inactive
same,outcome,[12],inactive
same,inhibition,[13],26.6% (active)
same,outcome,[14],inactive
same,outcome,[15],inactive
same,outcome,[16],inactive
COc1ccc2nc(C)cc(NCc3ccc(F)cc3)c2c1,outcome,[1],inactive
same,outcome,[2],inactive
same,outcome,[3],inactive
same,outcome,[4],inactive
same,inhibition,[5],84% (active)
same,outcome,[6],inactive
same,outcome,[7],inactive
same,outcome,[8],inactive
same,inhibition,[9],56% (active)
same,outcome,[10],inactive
same,outcome,[11],inactive
same,outcome,[12],inactive
same,outcome,[13],inactive
same,outcome,[14],inactive
same,outcome,[15],inactive
same,outcome,[16],inactive
